# The campaign covered roughly 330,000 compounds. About 1,300 (0.39%) were called active. This is one part of a sample in which actives are shown more often than they occur.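 Rule for the calls: active = inhibition of 50% or more; inactive = inhibition below 50%.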
# Experiment: NALP3 inflammasome inhibitors in reconstituted yeast, primary screen, luminescence, uHTS (AID 2825);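 note: plate controls were induced DMSO wells for no effect and uninduced yeast grown without galactose for full effect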
# Conditions: Yeast reconstituted NLRP3/ASC/caspase-1, beta-gal luminescence, 24 h; at 10 µM; active compounds read high
row,Structure (SMILES),inhibition
1,CC(=O)[C@@]12O[C@@H]1C[C@H]1[C@@H]3CC[C@H]4C[C@@H](O)CC[C@]4(C)[C@H]3CC[C@@]12C,58.4% (active)
2,CCCC(=O)N=c1sc2cccc(F)c2n1C,35.5% (inactive)
3,COc1ccc(C(=O)c2c(C)c(CCC#N)n3ccccc23)c(OC)c1,3.12% (inactive)
4,O=C(c1ccc(S(=O)(=O)N2CCCC2)cc1)N1CCN(c2ccccc2F)CC1,11.6% (inactive)
5,O=C(CSc1nnc(-c2ccccc2O)o1)NC1CCCCC1,35.2% (inactive)
6,CCC(C)Sc1nc2c(cnn2-c2ccc(F)cc2)c(=O)[nH]1 (stereo not given),-8.33% (inactive)
7,COCCN1CCn2c(nc3cc(NS(C)(=O)=O)ccc32)C1,10.9% (inactive)
8,Cc1ccccc1S(=O)(=O)Cc1ccc(C(=O)NCCN2CCCCC2C)o1 (stereo not given),13.3% (inactive)
9,CCc1cc(-c2n[nH]c(=S)n2CC(C)C)cs1,29.7% (inactive)
10,Cc1ccc(NC(=O)O/N=C/c2cccc([N+](=O)[O-])c2)cc1,18.6% (inactive)
11,COc1ccc(Cc2nnc(N/N=C/c3ccccc3O)[nH]c2=O)cc1OC,9.67% (inactive)
12,CCOC(=O)C1=C(C)NC(C)=C(C(=O)OCC)C1C1=COCCO1,22.7% (inactive)
13,CCOc1cc(/C=N/NC(=O)OC)ccc1OCCSc1ccc(Cl)cc1,33.5% (inactive)
14,COc1ccc(CNC(=O)COC(=O)/C=C/c2ccc(S(=O)(=O)N3CCOCC3)cc2)cc1,-4.76% (inactive)
15,CCCCC(=O)Nc1ccccc1N1CCN(c2ccc(F)cc2)CC1,17.7% (inactive)
16,CN(Cc1nc2ccccc2s1)C(=O)c1ccc(F)cc1,14.9% (inactive)
17,Cc1onc(-c2ccccc2Cl)c1C(=O)OCc1nnc(-c2ccccc2)o1,27.8% (inactive)
18,CCc1cc(C(=O)Nc2nnc(C3CC3)s2)sc1C,52% (active)
19,COc1cc(OC)cc(-c2cc3nc(C4CCN(C(=O)OC(C)(C)C)CC4)cc(=O)n3[nH]2)c1,18.1% (inactive)
20,N#CC1(NC(=O)COC(=O)Cc2n[nH]c(=O)c3ccccc23)CCCCC1,17.9% (inactive)
21,Cc1ccccc1N1CCN(S(=O)(=O)c2ccc3ccccc3c2)CC1,2.32% (inactive)
22,CC(OC(=O)c1cc2ccccc2[nH]1)C(=O)N(C)c1ccccc1 (stereo not given),-0.144% (inactive)
23,CCCSc1nc2sc3c(c2c(=O)n1-c1ccc(OC)cc1)CCN(C)C3,18.1% (inactive)
24,Cc1c(C(=O)OCC(=O)N2CCCC2=O)oc2ccccc12,28.6% (inactive)

row,Structure (SMILES),inhibition
1,CCOC(=O)c1c(C)[nH]c(C(=O)OCC(=O)c2ccc(OC)cc2OC)c1C,22.6% (inactive)
2,CN=C1C=C/C(=N/N=c2\ccn(O)cc2C)C=C1C,57.6% (active)
3,CCCCCCC12CCC(C(=O)O)(CC1)CC2,54.3% (active)
4,N#C/C=C(/c1ccc(F)cc1)N1CCOCC1,6.72% (inactive)
5,CN(C)/C=C1/Nc2ccccc2C1=O,12% (inactive)
6,Cc1cc(C)c(C#N)c(SCc2ccc3c(c2)OCO3)n1,7.1% (inactive)
7,Cc1cc(C(=O)Nc2nnc(C3CC3)s2)c(C)s1,47.8% (inactive)
8,Cc1cc(C(=O)COc2ccccc2Cl)c(C)n1C1CC1,21.7% (inactive)
9,Cc1c(C(=O)Nc2ccccn2)oc2ccc(Br)cc12,28.4% (inactive)
10,C=CCn1c(SCC(N)=O)nnc1-c1cc2c(s1)CCC(CC)C2 (stereo not given),4.35% (inactive)
11,O=C(CSc1ccc([N+](=O)[O-])cn1)Nc1ccc(N2CCOCC2)cc1,-5.97% (inactive)
12,CC(C)C[C@H](NC(=O)NCCc1ccc(Cl)cc1)C(=O)O,2.68% (inactive)
13,COc1ccccc1C(=O)COC(=O)CSCC(=O)Nc1cc(C)on1,15.5% (inactive)
14,CC(Oc1ccc2c(-c3ccccc3)cc(=O)oc2c1)C(=O)NC(Cc1c[nH]c2ccccc12)C(=O)O (stereo not given),18.5% (inactive)
15,CCN1CCN(c2sc(S(C)(=O)=O)nc2S(=O)(=O)c2ccc(Cl)cc2)CC1,2.79% (inactive)
16,C=C(C)c1cccc(C(C)(C)NC(=O)NCCN(CC)CC)c1,5.58% (inactive)
17,Cc1cc(NC(=O)CN2C(=O)NC(C)(CCc3ccccc3)C2=O)no1 (stereo not given),-3.27% (inactive)
18,CCOc1ccc(N(C(=O)c2snc(C(N)=O)c2N)C(C(=O)NCC2CCCO2)c2c[nH]c3ccccc23)cc1 (stereo not given),10.6% (inactive)
19,CC(C)(C)NC(=O)CN(C(=O)c1ccc(Cl)nc1)c1cccc2ccccc12,13.4% (inactive)
20,CCN(CC)C(=O)CSc1ncnc2c1cnn2-c1ccccc1,35.5% (inactive)
21,CCN(CC)c1ccc(/C=N/Nc2nc(C)cc(C)n2)c(O)c1,58.1% (active)
22,CCN(CC(=O)Nc1ccc(NC(C)=O)cc1)C(=O)CSC(=S)N1CCCC1,4.68% (inactive)
23,C=CCN1C(=O)C(O)(CC(=O)c2ccc(Cl)cc2)c2ccccc21 (stereo not given),-10.4% (inactive)
24,O=C(COc1coc(CN2CCN(c3ccccc3)CC2)cc1=O)Nc1ccccc1F,11.8% (inactive)

row,Structure (SMILES),inhibition
1,COc1cc(C(=O)N2CCN(C)CC2)cc(OC)c1OC,9.48% (inactive)
2,Cc1ccc(OCc2nc(C#N)c(N3CCCC3)o2)cc1,63% (active)
3,COc1cc(N2C(=O)CSC2=S)cc(OC)c1OC,58.3% (active)
4,O=C(CSc1ncnc2c1oc1ccccc12)NC1CCCC1,52% (active)
5,CC(C)NS(=O)(=O)c1ccc(OCC(=O)NC2CCCCCC2)cc1,10.4% (inactive)
6,Cc1[nH]c(=O)c(C(=O)/C=C/c2ccccc2)c2c1CCCC2,28.3% (inactive)
7,O=C(CN1C(=O)/C(=C\c2ccc(C(F)(F)F)cc2)Sc2ccccc21)NCc1ccco1,-3.88% (inactive)
8,Cc1ccc(-n2cnc3ncnc(-c4ccccc4)c32)cc1,7.02% (inactive)
9,Cc1cc(O)c(C(=O)/C=C/c2c(F)c(F)c(F)c(F)c2F)c(=O)o1,12.5% (inactive)
10,CC(=O)C12CC(C)=C(C)CC1CC1C3CCC4=CC(=O)CCC4(C)C3CCC12C (stereo not given),-1.41% (inactive)
11,N#Cc1nc(Cc2cccc3ccccc23)oc1NCc1ccc2c(c1)OCO2,2.2% (inactive)
12,Cc1ccc(C(c2sc3nc(C)nn3c2O)N2CCN(c3ccccc3)CC2)cc1 (stereo not given),-2.77% (inactive)
13,Cc1ccccc1N1CCN(C2CCCN(C(=O)c3ocnc3C)C2)CC1 (stereo not given),25.2% (inactive)
14,Cc1ccc2cccc(S(=O)(=O)N3CCN(c4ccccc4F)CC3)c2n1,50.5% (active)
15,COc1cccc(C(=O)NC(=O)Nc2nc(C)cc(C(F)(F)F)n2)c1,6.49% (inactive)
16,CCCN(CC1CC1)C(=S)NC(=O)c1ccccc1Br,50.5% (active)
17,Fc1ccccc1-c1cc2cc3c(cc2cn1)OCO3,57.2% (active)
18,CSc1ccc(CN(C)CC(=O)NCc2ccc(F)cc2)cc1,30.5% (inactive)
19,COc1ccc(NC(=O)CN(C)C(=O)Cc2coc3cc(C)c(C)cc23)cc1,17.5% (inactive)
20,CCOc1ccc(C(O)Cc2nc3ccccc3n2C)cc1 (stereo not given),32.1% (inactive)
21,COc1ccc(C2Nc3ccccc3C(=O)N2c2ccc(Cl)cc2)cc1Cn1cc([N+](=O)[O-])cn1 (stereo not given),1.4% (inactive)
22,CC1CCN(c2oc(-c3ccccc3F)nc2C#N)CC1,26.9% (inactive)
23,Cc1nc2ccccc2nc1N/N=C/c1ccc(O)cc1O,2.73% (inactive)
24,O=C(CC(Cc1ccccc1)C(=O)O)NCCc1ccc2c(c1)OCO2 (stereo not given),20.5% (inactive)

row,Structure (SMILES),inhibition
1,COc1ccc(NC(=O)C2CCC(CNC(=O)[C@@H]3Cc4ccccc4CN3)CC2)cc1 (stereo not given in full),-1.77% (inactive)
2,CC(NC(=O)c1ccco1)C(=O)Nc1nc(-c2ccccn2)cs1 (stereo not given),6.56% (inactive)
3,CCOC(=O)c1c(C)[nH]c(C(=O)COc2ccc3c(c2)OCO3)c1C,79.9% (active)
4,Cc1nc2nc(CSc3nc4ccccc4s3)cc(=O)n2[nH]1,1.14% (inactive)
5,COCCCNCCOCCOc1ccc(Cl)cc1Br,3.7% (inactive)
6,N#Cc1ccc(OCc2nnc(-c3ccc([N+](=O)[O-])cc3)o2)cc1,20.8% (inactive)
7,Cc1cccc(NC(=O)c2ccc([N+](=O)[O-])o2)c1,-4.88% (inactive)
8,O=C(CSc1nnc2c(n1)[nH]c1ccccc12)NC1CCCCC1,18.6% (inactive)
9,CCCn1nc(C(=O)N2CCCc3ccccc32)c2ccccc2c1=O,12.6% (inactive)
10,CC(C)C(=O)Nc1ccc2c(c1)oc1ccccc12,56.7% (active)
11,O=C(COc1ccccc1F)Nc1nc(-c2ccccn2)cs1,52.9% (active)
12,CCCc1nc2c(c(=O)c3ccccc3n2C)c(=O)n1C1CCCCCC1,64.7% (active)
13,O=C(Cn1ccc2cc(S(=O)(=O)N3CCCC3)ccc21)NCc1ccccc1,11.6% (inactive)
14,CCCn1c(SCC(=O)Nc2ccc(C)c(S(=O)(=O)N3CCOCC3)c2)n[nH]c1=O,4.23% (inactive)
15,COc1cc(C(=O)OCc2cc(=O)n3ccsc3n2)ccc1OC(C)C,16.3% (inactive)
16,C=CCC1(CC=C)CCCN1C(=O)CC1C(=O)NCCN1Cc1ccccc1OC (stereo not given),4.65% (inactive)
17,Cc1ccc(O)c(NC(=O)c2cc(-c3ccco3)on2)c1,56.4% (active)
18,O=C(c1[nH]ncc1-c1ccc(Cl)cc1)C1CO1 (stereo not given),2.92% (inactive)
19,NC(=O)N1CCCC1C(=O)Nc1ccc(Cl)c(Cl)c1 (stereo not given),-1.49% (inactive)
20,O=S(=O)(c1ccc(Cl)cc1)c1nc(-c2ccco2)oc1N1CCCCC1,22.9% (inactive)
21,CCCCCCCCCCCC(=O)O,12.3% (inactive)
22,COc1ccc(Oc2coc3cc(OC(=O)c4cncc(Br)c4)ccc3c2=O)cc1,2.36% (inactive)
23,N#Cc1nc(Cc2ccccc2)oc1NCCc1ccccc1,53.8% (active)
